Laboratory results from PubChem BioAssay (Tox21).
Records with an inconclusive call do not appear. Entries that show only a call come without a potency. Active and inactive are the calls of the source. Unless noted, calls follow the shape of the dose curve; as a rule, active = well fitted curve in the direction sought with a large enough effect in the repeat runs; inconclusive = weak or mixed curves; inactive = no such curve, though single readings can be large; an effect the other way counts as inactive or inconclusive.

Tests used:
[1] = A CellTox Green Cytotoxicity Assay to monitor cytotoxicity in HEK293 cells - 8 hour (AID 1224884); also: nearly all actives have a fitted effect of over 35% in size; also: potency is read from the fitted curve at half-maximal effect
Summary of the method: (§1)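 Cytotoxicity was tracked continuously in HEK293 cells by a DNA-binding dye excluded from viable cells. Compounds were transferred in DMSO 5 h after seeding; fluorescence was recorded at intervals up to 40 h.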

[2] = qHTS RealTime-Glo MT Cell Viability Assay in HepG2 cells - 16 hour (AID 1224885); also: nearly all actives have a fitted effect of over 50% in size; also: potency is read from the fitted curve at half-maximal effect
Summary of the method: (§2)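 Luminescence read-out: viable HepG2 cells reduce a prosubstrate to a NanoLuc substrate, giving a signal proportional to live cell number. Reads taken at 0, 8, 16, 24, 32 and 40 h of compound exposure at 37 C.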

[3] = qHTS RealTime-Glo MT Cell Viability Assay in HEK293 cells - 24 hour (AID 1224886); also: nearly all actives have a fitted effect of over 50% in size; also: potency is read from the fitted curve at half-maximal effect
Summary of the method: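 Nonlytic real-time viability readout: viable cells convert prosubstrate to NanoLuc substrate, giving luminescence proportional to live cell number. HEK293, 600 cells/well, compound added after 5 h, continuous culture at 37 C.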

[4] = qHTS RealTime-Glo MT Cell Viability Assay in HEK293 cells - 8 hour (AID 1224887); also: nearly all actives have a fitted effect of over 50% in size; also: potency is read from the fitted curve at half-maximal effect
Summary of the method: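 Nonlytic bioluminescent viability monitoring. HEK293 at 600 cells/well with reagent; 5 h settle; compound transfer by pintool; plates held at 37 C and read at set time points.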

[5] = A CellTox Green Cytotoxicity Assay to monitor cytotoxicity in HEK293 cells - 16 hour (AID 1224888); also: nearly all actives have a fitted effect of over 35% in size; also: potency is read from the fitted curve at half-maximal effect
Summary of the method: as §1

[6] = qHTS RealTime-Glo MT Cell Viability Assay in HepG2 cells - 0 hour (AID 1224889); also: nearly all actives have a fitted effect of over 50% in size; also: potency is read from the fitted curve at half-maximal effect
Summary of the method: as §2

[7] = A CellTox Green Cytotoxicity Assay to monitor cytotoxicity in HepG2 cells - 8 hour (AID 1224890); also: nearly all actives have a fitted effect of over 45% in size; also: potency is read from the fitted curve at half-maximal effect
Summary of the method: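 Real-time, homogeneous cytotoxicity readout: dead-cell DNA staining by CellTox Green in HepG2 monolayers, fluorescence measured at timed intervals up to 40 h of continuous compound exposure.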

[8] = biological target: Androgen receptor (Homo sapiens) (UniProt P10275); assay: qHTS assay to identify small molecule antagonists of the androgen receptor (AR) signaling pathway using the MDA cell line in the presence of 0.5 nM R1881 (AID 1259243)
Summary of the method: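 Steps: seed MDA-kb2 cells, incubate 5 hr at 37C; pin-transfer compounds in DMSO; add R1881 to 0.5 nM final; incubate 16 hr; add ONE-Glo, wait 30 min at room temperature; read luminescence.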

[9] = biological target: Estrogen receptor (Homo sapiens) (UniProt P03372); assay: qHTS assay to identify small molecule antagonists of the estrogen receptor alpha (ER-alpha) signaling pathway using the BG1 cell line in the presence of 0.1 nM 17-beta-estradiol (AID 1259244); also: nearly all actives have a fitted effect of over 50% in size; also: potency is read from the fitted curve at half-maximal effect
Summary of the method: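 After 5 days in hormone-depleted medium (charcoal-stripped serum, no phenol red), VM7Luc4E2 cells were seeded, incubated 24 h, then co-treated with compound and 0.1 nM (final) estradiol for 22 h before luminescence detection.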

[10] = qHTS assay to identify small molecule HDAC inhibitors (AID 1259364); also: nearly all actives have a fitted effect of over 45% in size; also: potency is read from the fitted curve at half-maximal effect
Summary of the method: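 Homogeneous cell-based luminescent assay of endogenous class I/II HDAC activity; HCT-116 cells, 2 h compound exposure, 30 min HDAC-Glo development at RT.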

[11] = qHTS assay to identify small molecule HDAC inhibitors - cell viability counter screen (AID 1259365)
Summary of the method: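 Counter screen in wild-type HCT-116 cells: compounds dissolved in DMSO are pin-transferred onto overnight-plated cells and left 2hr at 37C. ATP-based CellTiter-Glo luminescence then measures viable cells.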

[12] = qHTS assay to identify small molecule agonists of the sonic hedgehog signaling (Shh) pathway - cell viability counter screen (AID 1259366); also: nearly all actives have a fitted effect of over 50% in size; also: potency is read from the fitted curve at half-maximal effect
Summary of the method: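 Cells are plated at 2,000 per well and left 4hr at 37C, 5% CO2 before compound addition. After 23hr of treatment, CellTiter-Fluor reagent is added for 1hr at 37C and fluorescence is measured.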

[13] = qHTS assay to identify small molecule antagonists of the sonic hedgehog signaling (Shh) pathway - cell viability counter screen (AID 1259367); also: nearly all actives have a fitted effect of over 55% in size; also: potency is read from the fitted curve at half-maximal effect
Summary of the method: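 NIH/3T3-derived Gli1-Luc reporter cells, 2,000/well, plated 4 hr before compound addition, then stimulated with conditioned medium for 24 hr at 37C. Viability measured in the same wells by CellTiter-Fluor fluorescence, reagent added at 23 hr for 1 hr.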

[14] = qHTS assay to identify small molecule agonists of the sonic hedgehog signaling (Shh) pathway (AID 1259368; calls by dose curve;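 also: NIH/3T3-derived 3T3Gli1-Luc cells carrying a stable Gli1-driven firefly luciferase reporter; series mostly up to about 92 µM; nearly all actives have a fitted effect of over 15% in size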)
Summary of the method: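 Steps: seed 3T3 Gli1-Luc cells, incubate 4 hr at 37 C, pin-transfer compounds in DMSO alongside a positive control, incubate 24 hr, add luciferase detection reagent, wait 30 min at room temperature, read luminescence.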

[15] = qHTS assay to identify small molecule antagonists of the sonic hedgehog signaling (Shh) pathway (AID 1259369; calls by dose curve; also: nearly all actives have a fitted effect of over 45% in size; also: potency is read from the fitted curve at half-maximal effect)
Summary of the method: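 Inhibition of Shh signalling is measured as reduced Gli1-response-element firefly luciferase output in an NIH/3T3-derived stable reporter clone stimulated with conditioned medium for 24hr.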

[16] = qHTS assay to identify small molecule antagonists of the estrogen receptor alpha (ER-alpha) signaling pathway using the BG1 cell line in the presence of 0.1 nM 17-beta-estradiol - cell viability counter screen (AID 1259241); also: nearly all actives have a fitted effect of over 40% in size; also: potency is read from the fitted curve at half-maximal effect
Summary of the method: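 Cells were plated and left 24 hr, compounds in DMSO were pinned in, 17beta-estradiol was added to 0.1 nM final, and after 22 hr CellTiter-Fluor reagent was added for 30 min before fluorescence was read.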

[17] = qHTS assay to identify small molecule antagonists of the androgen receptor (AR) signaling pathway using the MDA cell line in the presence of 0.5 nM R1881 - cell viability counter screen (AID 1259242); also: nearly all actives have a fitted effect of over 45% in size; also: potency is read from the fitted curve at half-maximal effect
Summary of the method: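 Cytotoxicity toward MDA-kb2 cells is measured by CellTiter-Fluor live-cell protease fluorescence after 16 hr compound exposure at 37C in the presence of 0.5 nM R1881 stimulator.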

[18] = biological target: Estrogen receptor beta (Homo sapiens) (UniProt Q92731); assay: qHTS assay to identify small molecule agonists of the estrogen receptor beta (ER-beta) signaling pathway (AID 1259377; active = well fitted activation curve with a large enough effect in the signal ratio in the repeat runs, not every such curve was filed as active; the % refers to the signal ratio; also: potency is read from the fitted curve at half-maximal effect)
Summary of the method: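 Agonist mode cell assay in GripTite HEK293T cells expressing an ER-beta fusion that drives beta-lactamase from an Upstream Activator Sequence; 16 hr compound exposure at 37C, then 2 h LiveBLAzer B/G FRET substrate at room temperature, fluorescence read-out.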

[19] = qHTS assay to identify small molecule phospholipidosis (PLD) inducers (AID 1259344; active = well fitted curve in the direction sought with a large enough effect; an effect the other way counts as inactive or inconclusive)
Summary of the method: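 HepG2 cells, 900/well, treated with compound plus LipidTOX Red for 24 h at 37 C; amiodarone positive and DMSO negative controls. Fixed with paraformaldehyde/Hoechst, then high-content imaging scored LipidTOX pit count and integrated intensity per well and per cell.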

Chain of Estrogen receptor (Homo sapiens) (P03372 whole entry, looked up): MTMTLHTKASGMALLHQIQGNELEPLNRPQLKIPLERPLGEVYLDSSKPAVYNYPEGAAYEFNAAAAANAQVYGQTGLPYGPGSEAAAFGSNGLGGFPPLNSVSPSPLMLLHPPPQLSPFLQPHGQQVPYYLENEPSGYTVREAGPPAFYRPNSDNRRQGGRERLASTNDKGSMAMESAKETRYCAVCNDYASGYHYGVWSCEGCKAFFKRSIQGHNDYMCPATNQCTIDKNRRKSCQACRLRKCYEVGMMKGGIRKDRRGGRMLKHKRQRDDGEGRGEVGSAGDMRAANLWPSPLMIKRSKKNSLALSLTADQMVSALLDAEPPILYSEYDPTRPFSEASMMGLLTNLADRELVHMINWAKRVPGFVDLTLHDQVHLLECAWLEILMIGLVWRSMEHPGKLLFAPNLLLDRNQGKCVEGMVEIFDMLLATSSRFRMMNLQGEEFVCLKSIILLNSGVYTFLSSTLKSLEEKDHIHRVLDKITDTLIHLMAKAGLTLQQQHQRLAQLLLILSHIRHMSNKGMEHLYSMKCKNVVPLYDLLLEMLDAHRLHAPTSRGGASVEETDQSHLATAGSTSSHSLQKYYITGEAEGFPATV
Chain of Androgen receptor (Homo sapiens) (P10275 whole entry, looked up): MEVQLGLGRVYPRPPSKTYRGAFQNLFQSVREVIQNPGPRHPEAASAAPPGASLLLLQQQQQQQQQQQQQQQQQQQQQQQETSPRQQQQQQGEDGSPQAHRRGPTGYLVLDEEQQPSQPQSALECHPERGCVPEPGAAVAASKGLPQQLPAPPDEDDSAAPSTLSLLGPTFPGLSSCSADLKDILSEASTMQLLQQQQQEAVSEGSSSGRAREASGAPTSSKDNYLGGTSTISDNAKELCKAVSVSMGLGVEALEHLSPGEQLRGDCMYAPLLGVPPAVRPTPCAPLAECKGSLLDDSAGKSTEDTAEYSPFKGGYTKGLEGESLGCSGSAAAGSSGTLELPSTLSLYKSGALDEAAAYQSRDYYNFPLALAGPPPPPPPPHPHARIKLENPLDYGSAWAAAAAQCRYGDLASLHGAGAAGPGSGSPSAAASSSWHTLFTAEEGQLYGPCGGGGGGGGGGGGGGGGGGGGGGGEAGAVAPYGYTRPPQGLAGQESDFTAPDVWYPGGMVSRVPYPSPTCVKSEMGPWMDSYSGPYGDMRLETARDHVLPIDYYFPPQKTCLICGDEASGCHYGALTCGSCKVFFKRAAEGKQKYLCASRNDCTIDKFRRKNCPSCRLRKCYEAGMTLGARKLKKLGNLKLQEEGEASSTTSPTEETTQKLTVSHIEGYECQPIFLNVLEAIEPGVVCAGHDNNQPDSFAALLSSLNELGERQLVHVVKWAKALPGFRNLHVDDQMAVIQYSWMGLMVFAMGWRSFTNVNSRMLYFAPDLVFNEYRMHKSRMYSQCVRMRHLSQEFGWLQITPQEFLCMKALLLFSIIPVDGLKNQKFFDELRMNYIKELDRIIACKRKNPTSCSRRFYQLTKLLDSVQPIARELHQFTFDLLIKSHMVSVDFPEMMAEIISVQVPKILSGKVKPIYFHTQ
Chain of Estrogen receptor beta (Homo sapiens) (Q92731 whole entry, looked up, the tested form may be a part): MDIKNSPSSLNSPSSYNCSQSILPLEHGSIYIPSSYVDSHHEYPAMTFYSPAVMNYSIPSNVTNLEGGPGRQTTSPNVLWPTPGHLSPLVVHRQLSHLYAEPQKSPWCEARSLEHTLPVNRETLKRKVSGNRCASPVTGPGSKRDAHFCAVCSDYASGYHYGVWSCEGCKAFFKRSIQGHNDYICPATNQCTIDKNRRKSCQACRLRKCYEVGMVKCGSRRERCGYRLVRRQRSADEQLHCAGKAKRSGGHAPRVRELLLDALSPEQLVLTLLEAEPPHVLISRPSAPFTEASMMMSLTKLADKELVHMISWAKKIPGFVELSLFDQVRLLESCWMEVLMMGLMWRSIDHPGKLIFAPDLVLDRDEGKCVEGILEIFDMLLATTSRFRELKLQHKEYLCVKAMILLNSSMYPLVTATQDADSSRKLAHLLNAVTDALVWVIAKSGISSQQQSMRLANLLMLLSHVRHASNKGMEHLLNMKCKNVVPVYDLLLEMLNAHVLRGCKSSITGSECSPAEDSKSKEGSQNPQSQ

Compound	Potency [1]	Potency [2]	Potency [3]	Potency [4]	Potency [5]	Potency [6]	Potency [7]	Potency [8]	Potency [9]	Potency [10]	Potency [11]	Potency [12]	Potency [13]	Potency [14]	Potency [15]	Potency [16]	Potency [17]	Potency [18]	Potency [19]
Nc1ccc([N+](=O)[O-])cc1Cl	inactive	inactive	inactive	inactive	inactive	inactive	inactive	24.3 µM (active)	inactive	inactive	inactive	inactive	inactive	inactive	inactive				
C[C@]12CC[C@H]3[C@@H](CCC4=CC(=O)CC[C@@]43C)[C@@H]1CC[C@@H]2O	inactive	inactive	54.6 µM (active)	inactive	inactive	21.7 µM (active)	inactive		inactive	inactive		inactive	inactive	inactive		inactive	inactive	5.41 µM (active)	
CC(=O)/C=C/c1ccc2c(c1)OCO2	inactive	inactive	inactive		inactive	inactive	inactive			27.4 µM (active)	inactive			inactive	17.3 µM (active)	inactive	inactive		
CCC(C)c1cc([N+](=O)[O-])cc([N+](=O)[O-])c1OC(=O)C=C(C)C (stereo unspecified)	inactive		38.9 µM (active)	49 µM (active)	inactive	inactive	inactive			inactive	inactive			inactive	9.69 µM (active)	61.1 µM (active)	61.1 µM (active)	inactive	
CC1(c2ccc(Oc3ccccc3)cc2)OC(=O)N(Nc2ccccc2)C1=O (stereo unspecified)		49.3 µM (active)	43.9 µM (active)			inactive			8.69 µM (active)	inactive	inactive			inactive	6.15 µM (active)	21.8 µM (active)	24.5 µM (active)	inactive	
Cc1c(Cl)c(=O)oc2cc(OP(=O)(OCCCl)OCCCl)ccc12	inactive	inactive			inactive		inactive		inactive	inactive	inactive		inactive	inactive			inactive	inactive	inactive
COc1cccc(C(=O)CCN[C@@H](C)[C@H](O)c2ccccc2)c1	inactive			inactive		inactive	inactive	29.8 µM (active)		inactive	inactive			inactive	23.7 µM (active)	inactive		inactive	
C=CCC1=C(C)C(OC(=O)C2C(C=C(C)C)C2(C)C)CC1=O (stereo unspecified)	51.9 µM (active)		23.2 µM (active)	23.2 µM (active)						inactive	inactive	inactive	inactive	inactive	16.3 µM (active)				
CCN(CC)c1c([N+](=O)[O-])cc(C(F)(F)F)c(N)c1[N+](=O)[O-]	inactive		17.4 µM (active)	6.92 µM (active)	inactive	inactive				inactive	inactive	inactive	inactive	inactive	9.69 µM (active)	inactive	inactive		
CSCCCN=C=S	inactive	inactive		inactive	inactive	inactive	inactive			inactive		inactive	inactive	inactive	inactive	inactive	inactive		
CCCN(CCC)c1c([N+](=O)[O-])cc(S(N)(=O)=O)cc1[N+](=O)[O-]		24.5 µM (active)	23.3 µM (active)	31.6 µM (active)	52.2 µM (active)	inactive	23.3 µM (active)			inactive		54.5 µM (active)	24.3 µM (active)	inactive	4.86 µM (active)				inactive
[Cl][Sb]([Cl])[Cl]	inactive	inactive		inactive	inactive	inactive	inactive			inactive	inactive			inactive		27.3 µM (active)		inactive	
c1cc[c]([Sb]([c]2ccccc2)[c]2ccccc2)cc1	inactive	inactive		inactive	inactive	inactive	inactive				inactive	inactive	inactive	inactive	12.2 µM (active)	inactive			
ClCc1ccccc1CCl	inactive	inactive		inactive	inactive	inactive	inactive		inactive	inactive	inactive	inactive	inactive	inactive	inactive	inactive	inactive	inactive	
CN(C)[C@@H]1C(=O)C(C(N)=O)=C(O)[C@@]2(O)C(=O)C3=C(O)c4c(O)ccc(Cl)c4[C@@](C)(O)[C@H]3C[C@@H]12	inactive	inactive		inactive	inactive	inactive	inactive			inactive	inactive	inactive	inactive	inactive	55.6 µM (active)		inactive		inactive
Cc1cc(C(C)(C)c2cc(C)c(O)c(C)c2)cc(C)c1O	inactive		21.2 µM (active)		inactive	inactive	inactive			inactive				inactive	inactive	inactive	inactive		
N#Cc1c(-c2ccc(Cl)cc2)[nH]c(C(F)(F)F)c1Br	inactive		1.1 µM (active)		inactive		inactive	0.433 µM (active)	0.611 µM (active)	inactive	inactive		27.3 µM (active)	inactive	0.77 µM (active)	inactive			
